Test [1] in a line: qHTS assay to identify small molecule antagonists of the estrogen related receptor (ERR) signaling pathway from Tox21 library - cell viability counter screen (AID 1224834). Note: nearly all actives have a fitted effect of over 30% in size. The method in brief: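 After 17.5 h of compound exposure at 37 C, ERR cells are incubated with CellTiter-Fluor for 30 min and fluorescence intensity serves as the viability measure.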
The target of test [2] is Luciferin 4-monooxygenase (Photinus pyralis) (UniProt P08659). As to the kind of experiment: qHTS assay to identify small molecule inhibitors of firefly luciferase (AID 1224835). Note: nearly all actives have a fitted effect of over 25% in size. Note: potency is the fitted concentration of half-maximal effect. The method in brief:
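Biochemical qHTS: compounds run as interplate titrations against purified firefly enzyme, with D-luciferin and ATP each at its KM concentration. Light output recorded by CCD imaging.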
A general note: In qHTS, concentration-response curves come from the screen itself.

A short description of test [3]: qHTS assay to identify small molecule agonists of the constitutive androstane receptor (CAR) signaling pathway - cell viability counter screen (AID 1224836). Note: nearly all actives have a fitted effect of over 45% in size. The method in brief: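 HepG2 cells stably carrying hCAR and a CYP2B6-2.2kb reporter were plated 4 h, then given compounds at 15 concentrations plus PK11195 (final 0.75 uM). After 23 h at 37 C, viability was read by CellTiter-Fluor fluorescence.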

Test [4] in a line: qHTS assay to identify small molecule antagonists of the constitutive androstane receptor (CAR) signaling pathway - cell viability counter screen (AID 1224837). Note: nearly all actives have a fitted effect of over 45% in size. The gist of the method: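 Counter screen run in HepG2-CYP2B6-hCAR cells: 4 hr settle, compound titration (15 concentrations) with 50 nM CITCO, 23 hr at 37 C/5% CO2, CellTiter-Fluor fluorescence.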
Test [5] deals with Nuclear receptor subfamily 1 group I member 3 (Homo sapiens) (UniProt Q14994). Briefly: qHTS assay to identify small molecule antagonists of the constitutive androstane receptor (CAR) signaling pathway (AID 1224838). Note: nearly all actives have a fitted effect of over 40% in size. The gist of the method: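 Cell line: HepG2 double-stable for hCAR and CYP2B6-2.2kb reporter. Agonist: CITCO, 50 nM final. Compounds: 15 concentrations, 24 h, 37 C. Detection: ONE-Glo luminescence.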

Test [6] shares this target. As to the kind of experiment: qHTS assay to identify small molecule agonists of the constitutive androstane receptor (CAR) signaling pathway (AID 1224839). Note: nearly all actives have a fitted effect of over 15% in size. Note: potency is the fitted concentration of half-maximal effect. The method in brief:
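HepG2 cells stably expressing hCAR and a CYP2B6-2.2kb luciferase reporter were treated with compounds at 15 concentrations plus 0.75 uM PK11195 (final) for 24 h at 37 C; luminescence was read after ONE-Glo addition.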

The nature of test [7]: qHTS assay to identify small molecule antagonists of the estrogen related receptor signaling pathway with the pleiotropic PPARgamma coactivator (PGC) from Tox21 10K library - cell viability counter screen (AID 1224840; active = well fitted cell-killing curve with a large enough effect in the repeat runs, not every such curve was filed as active; note: nearly all actives have a fitted effect of over 40% in size). The gist of the method:
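Following seeding of 2,000 PGC/ERR cells/well and 6 hours' incubation, test compounds were delivered in DMSO. The plates then sat 17.5 hours at 37 C before a fluorogenic live-cell protease reagent (CellTiter-Fluor) was read after 30 min.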

Test [8] can be described thus: qHTS assay to identify small molecule antagonists of the estrogen related receptor signaling pathway with the pleiotropic PPARgamma coactivator (PGC) from Tox21 10K library (AID 1224841; call rule not given here; note: actives are mostly falling curves and most rising ones were filed inactive; nearly all actives have a fitted effect of over 50% in size). The method in brief: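 qHTS antagonist format: PGC/ERR cells, 2k/well, compound in DMSO by pin transfer after 6 h attachment, 18 h treatment at 37 C, One-Glo luminescence read at 30 min.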

For test [9], the target named is Thyrotropin receptor (Homo sapiens) (UniProt P16473). Briefly: qHTS assay to identify small molecule agonists of the thyroid stimulating hormone receptor (TSHR) signaling pathway (AID 1224843; calls by dose curve; note: nearly all actives have a fitted effect of over 45% in size). The method in brief:
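TSHR-HEK293 cells in agonist mode, 30 min room-temperature step, then cAMP measured by competitive HTRF (cAMP-d2 with anti-cAMP cryptate) after 1 h at room temperature. Tested at 15 concentrations in triplicate.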

A short description of test [10]: qHTS assay to identify small molecule agonists of the hypoxia (HIF-1) signaling pathway - cell viability counter screen (AID 1224844; calls by dose curve; note: nearly all actives have a fitted effect of over 50% in size). The gist of the method: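 Cells (HRE-bla ME-180, 2,000 per well) sat 5 hrs at 37C, got compound for 17 hrs, were read for CCF4-AM FRET, and were finally lysed with CellTiter-Glo for a 30 min room-temperature luminescence read.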
Test [11] is described as follows: qHTS assay to identify small molecule agonists of H2AX (AID 1224845; active = well fitted activation curve with a large enough effect in the signal ratio in the repeat runs, not every such curve was filed as active; the % refers to the signal ratio). The method in brief: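 Wild-type CHO-K1 cells, plated overnight, exposed 3hr at 37C to 15 concentrations (0.76% DMSO final). Lysed, then HTRF anti-pH2AX (S139) cryptate and anti-H2AX-d2 antibodies, 24 hr room temperature; 665/620 nm emission read.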
Test [12] is described as follows: qHTS assay to identify small molecule agonists of the hypoxia (HIF-1) signaling pathway (AID 1224846; active = well fitted activation curve with a large enough effect in the signal ratio in the repeat runs, not every such curve was filed as active; the % refers to the signal ratio). The gist of the method: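 A low-serum medium (0.5% dialyzed FBS) holding 2,000 HRE-bla ME-180 cells per well is preincubated for 5 hrs, dosed with compounds by pintool, and kept a further 17 hrs at 37C, 5% CO2 before CCF4-AM FRET detection of beta-lactamase.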

Test [13] is described as follows: qHTS assay to identify small molecule agonists of H2AX - cell viability counter screen (AID 1224847; calls by dose curve; note: nearly all actives have a fitted effect of over 30% in size; note: potency is the fitted concentration of half-maximal effect). The method in brief: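 Wild-type CHO-K1 cells (10% FBS medium) were plated overnight at 37C, exposed to compounds at 15 concentrations for 3 hr at 37C (0.76% DMSO final), and viability was read as CellTiter-Glo luminescence after 30 min at room temperature.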
Test [14] can be described thus: qHTS assay to identify small molecule antagonists of the estrogen related receptor (ERR) signaling pathway from Tox21 library (AID 1224848). Note: nearly all actives have a fitted effect of over 50% in size. The method in brief: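 ERR reporter cell line (from NTP) seeded 2,000 cells/well, rested 6 h at 37 C/5% CO2, then pin-dosed with compounds in DMSO. After 18 h at 37 C, ONE-Glo added; luminescence read after 30 min at room temperature.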

Test [15] can be described thus: qHTS RealTime-Glo MT Cell Viability Assay in HepG2 cells - 24 hour (AID 1224867). Note: nearly all actives have a fitted effect of over 50% in size. The method in brief: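 Luminescence read-out: viable HepG2 cells reduce a prosubstrate to a NanoLuc substrate, giving a signal proportional to live cell number. Reads taken at 0, 8, 16, 24, 32 and 40 h of compound exposure at 37 C.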
A short description of test [16]: qHTS RealTime-Glo MT Cell Viability Assay in HEK293 cells - 32 hour (AID 1224868). The gist of the method: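 Nonlytic real-time viability readout: viable cells convert prosubstrate to NanoLuc substrate, giving luminescence proportional to live cell number. HEK293, 600 cells/well, compound added after 5 h, continuous culture at 37 C.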
The nature of test [17]: A CellTox Green Cytotoxicity Assay to monitor cytotoxicity in HEK293 cells - 0 hour (AID 1224869). Note: nearly all actives have a fitted effect of over 50% in size. The method in brief:
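Fluorescence intensity, read at 0, 8, 16, 24, 32 and 40 h of compound treatment, reflected dye binding to DNA of dead HEK293 cells; compounds (23 nL, DMSO) were added 5 h after plating cells with reagent.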

The nature of test [18]: qHTS assay to identify small molecule agonists of the estrogen related receptor signaling pathway with the pleiotropic PPARgamma coactivator (PGC) from Tox21 10K library (AID 1224842). Note: nearly all actives have a fitted effect of over 15% in size. The gist of the method: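 PGC/ERR reporter cell line, 2,000 cells per well, incubated 6 h at 37 C before 23 nL compound in DMSO was added. After 18 h at 37 C, One-Glo luminescence read following 30 min at room temperature.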

Test [19] is described as follows: qHTS assay to identify small molecule agonists of the estrogen related receptor (ERR) signaling pathway from Tox21 library (AID 1224849; calls by dose curve; note: nearly all actives have a fitted effect of over 15% in size). Particulars: ERR reporter cell line, ONE-Glo luciferase, 18 h; at 92.4 µM (top of the series). The gist of the method:
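Screening used an NTP-provided ERR luciferase cell line. Compounds in DMSO were added 6 h after seeding and left 18 h at 37 C before a 30 min ONE-Glo step and luminescence reading.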

A short description of test [20]: qHTS assay to identify small molecule agonists of the estrogen related receptor signaling pathway with the pleiotropic PPARgamma coactivator (PGC) (AID 1224823). The method in brief: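 Steps: plate PGC/ERR cells at 2,000 cells/well; incubate 6 h, 37 C/5% CO2; pin-transfer compounds (DMSO); incubate 18 h, 37 C; add One-Glo; 30 min RT; read luminescence.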

Where “and” joins values, the source holds several entries; their conditions need not be identical. Equal values may be shown once. Values without a mark were called inactive. Results filed as inconclusive are left out. Calls of active or inactive are those of the source. Unless noted, calls come from the whole dose curve; as a rule, active = well fitted curve in the direction sought with a large enough effect in the repeat runs; inconclusive = weak or mixed curves; inactive = no such curve, though single readings can be large; an effect the other way counts as inactive or inconclusive.
% is set by controls: 0 for no effect and ±100 for the full control effect.

Luciferin 4-monooxygenase (Photinus pyralis), sequence (P08659 whole entry, looked up): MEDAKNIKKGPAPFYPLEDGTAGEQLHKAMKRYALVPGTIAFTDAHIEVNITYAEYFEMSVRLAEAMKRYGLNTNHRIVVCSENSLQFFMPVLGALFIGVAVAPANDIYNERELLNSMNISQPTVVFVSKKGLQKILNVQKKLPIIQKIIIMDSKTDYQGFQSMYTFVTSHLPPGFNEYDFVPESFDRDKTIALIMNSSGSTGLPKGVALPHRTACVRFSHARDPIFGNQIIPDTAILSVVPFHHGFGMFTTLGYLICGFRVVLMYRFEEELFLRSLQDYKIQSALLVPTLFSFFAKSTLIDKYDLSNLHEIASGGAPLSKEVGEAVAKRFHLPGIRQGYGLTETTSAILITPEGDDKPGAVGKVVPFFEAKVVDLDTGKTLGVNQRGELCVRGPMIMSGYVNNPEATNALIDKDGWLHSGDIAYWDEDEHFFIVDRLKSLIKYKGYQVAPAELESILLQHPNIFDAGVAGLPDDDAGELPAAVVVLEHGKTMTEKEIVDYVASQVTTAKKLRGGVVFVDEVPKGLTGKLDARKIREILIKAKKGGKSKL
Nuclear receptor subfamily 1 group I member 3 (Homo sapiens), sequence (Q14994 whole entry, looked up): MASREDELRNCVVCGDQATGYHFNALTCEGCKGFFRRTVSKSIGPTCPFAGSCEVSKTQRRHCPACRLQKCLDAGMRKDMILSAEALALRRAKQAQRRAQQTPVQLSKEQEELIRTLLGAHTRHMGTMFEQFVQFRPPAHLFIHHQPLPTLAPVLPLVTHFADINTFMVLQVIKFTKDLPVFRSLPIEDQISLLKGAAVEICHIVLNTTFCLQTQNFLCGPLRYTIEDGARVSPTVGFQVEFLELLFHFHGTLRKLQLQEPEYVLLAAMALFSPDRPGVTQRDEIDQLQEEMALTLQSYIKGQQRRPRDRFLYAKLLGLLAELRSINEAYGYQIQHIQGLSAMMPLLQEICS
Thyrotropin receptor (Homo sapiens), sequence (P16473 whole entry, looked up): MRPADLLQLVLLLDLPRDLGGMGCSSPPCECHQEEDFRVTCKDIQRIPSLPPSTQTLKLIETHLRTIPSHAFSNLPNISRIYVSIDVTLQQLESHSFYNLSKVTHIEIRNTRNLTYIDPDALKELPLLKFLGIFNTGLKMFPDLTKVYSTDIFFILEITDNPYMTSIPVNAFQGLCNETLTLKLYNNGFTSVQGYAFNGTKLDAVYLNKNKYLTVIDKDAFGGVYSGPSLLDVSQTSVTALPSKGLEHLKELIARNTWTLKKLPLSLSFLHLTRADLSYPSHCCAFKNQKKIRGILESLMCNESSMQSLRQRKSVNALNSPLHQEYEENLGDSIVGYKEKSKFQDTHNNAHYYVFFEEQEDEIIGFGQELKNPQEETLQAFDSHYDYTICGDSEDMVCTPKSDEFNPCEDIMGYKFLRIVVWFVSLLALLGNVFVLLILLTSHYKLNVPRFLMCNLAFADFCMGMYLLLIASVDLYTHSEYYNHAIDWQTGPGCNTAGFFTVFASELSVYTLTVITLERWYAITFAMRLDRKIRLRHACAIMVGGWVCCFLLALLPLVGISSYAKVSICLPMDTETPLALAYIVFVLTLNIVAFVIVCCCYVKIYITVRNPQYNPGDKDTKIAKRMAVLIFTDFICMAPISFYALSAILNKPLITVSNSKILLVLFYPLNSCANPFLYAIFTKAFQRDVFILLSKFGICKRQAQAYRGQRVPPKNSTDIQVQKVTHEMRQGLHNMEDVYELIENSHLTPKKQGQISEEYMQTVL

`O=S(=O)(Oc1ccc(Cl)cc1Cl)c1ccccc1`: the Potency result in [1], in test [3], in test [4], in [5], in test [7] and in [8] was “inactive” in each case. The Potency result in test [9], in test [10], in test [11], in test [14], in test [15] and in test [16] was “inactive” in each case. Besides, the Potency result in test [17] is “inactive”. Besides, the Potency in test [2] is 79.6 µM (active); in [6] it was 15.6 µM (active) and 48.6 µM (active); in test [13], 91.4 µM (active) and 50.5 µM (active). Besides, the molecule was classed as inactive in test [12].

For `CCCCNC(N)=O`, the Potency entry in test [1], in test [2], in [3], in test [4], in test [5] and in [6] was “inactive” throughout. For the same molecule, the Potency result in test [7], in [8], in [18], in test [10], in test [11] and in test [13] was “inactive” each time. Besides, the Potency entry in test [14], in test [15] and in [16] was “inactive” each time. Moreover, the result in test [12] was inactive.

In the case of `C[C@@H](O)[C@H]1C(=O)N2C(C(=O)O)=C(S[C@@H]3CN[C@H](C(=O)N(C)C)C3)[C@H](C)[C@H]12`, the Potency entry in [1], in test [2], in test [3], in test [4], in [5] and in [6] was “inactive” in each case. Moreover, the Potency entry in [7], in [8], in test [18], in [9], in test [10] and in test [11] was “inactive” in each case. Besides, the Potency entry in [13], in [14], in test [15] and in [16] was “inactive” in each case.

`O=C(Cl)c1c(Cl)c(Cl)c(C(=O)Cl)c(Cl)c1Cl`: the Potency result in [1], in test [2], in test [3], in test [4], in [5] and in test [6] was “inactive” in each case. Further, the Potency result in test [7], in test [8], in [18], in test [10], in test [11] and in test [13] was “inactive” each time. For the same molecule, the Potency result in test [14], in test [15], in [16] and in [17] was “inactive” each time. Moreover, in [12], the molecule was classed as inactive. Further, the activity change, positive = activation in test [19] was 2.78% and 1.3%.

For `O=C(O)c1cc(-c2ccccc2)nc2ccccc12`, the Potency result in test [20], in [1], in test [3], in test [4], in test [5] and in test [7] was “inactive” in each case. For the same molecule, the Potency entry in [8], in [9], in test [10], in test [11], in test [13] and in [14] was “inactive” throughout. The Potency entry in test [15], in test [16] and in test [17] was “inactive” each time. In addition, in test [2], the Potency was 12.8 µM (active) and 13.8 µM (active).

Turning to `CCCCCCCCCCCCOCC1CO1` (centres undefined), the Potency entry in test [1], in test [2], in test [3], in test [4], in [5] and in [6] was “inactive” in each case. Further, the Potency entry in test [7], in test [8], in test [18], in test [9], in test [10] and in test [11] was “inactive” each time. For the same molecule, the Potency entry in test [13], in test [14], in test [15] and in [16] was “inactive” throughout. Further, the molecule was classed as inactive in test [12]. Besides, the activity change, positive = activation in test [19] is -2.77% and -4.37%.

Take `CC(C)(CO)COC(=O)C(C)(C)CO`: the Potency entry in [1], in test [2], in [3], in [4], in [5] and in [6] was “inactive” throughout. Also, the Potency result in test [7], in test [8], in [18], in test [9], in test [10] and in [11] was “inactive” in each case. For the same molecule, the Potency entry in [13], in [14], in [15], in test [16] and in test [17] was “inactive” throughout. For the same molecule, the molecule was classed as inactive in [12].

The record behind these values is PubChem BioAssay (Tox21).
